# Data taken from PubChem BioAssay (EPA / NIEHS).
# Where “and” joins values, the source holds several entries; their conditions need not be identical. Identical values can stand only once. Records with an inconclusive call do not appear. Some structures have more than one record in an assay (separate samples or runs), and their calls can disagree. Calls of active or inactive are those of the source. How the source made its calls, unless noted: active means hit-call score of the fitted dose curve at least 0.9, where 1 is the maximum; inactive means score below 0.9.
# What was measured:
# [1] = read-out: Interleukin 17F (IL17F), IL17F (gene 112744); assay: BSK_BT_xIL17F: BioMAP Diversity Plus: BT Assay for Interleukin 17F (IL17F) Biomarker Activity (AID 2284243); conditions: primary human B cells with PBMC
# How it was run: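 B cell/PBMC co-culture (human primary), 24 h compound exposure; sIL-17F by Luminex xMAP; gain-of-signal fit vs DMSO baseline.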
# [2] = read-out: Actin alpha 1 (ACTA1), ACTA1 (gene 58); assay: BSK_MyoF_ACTA1: BioMAP Diversity Plus: MyoF Assay for Actin alpha 1 (ACTA1) Biomarker Activity (AID 2284244); conditions: primary human lung fibroblasts
# How it was run: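 MyoF fibroblast system (human lung); a-SMA quantified via ELISA at 24 h; DMSO-normalised, gain-of-signal endpoint.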
# [3] = read-out: Interleukin 2 (IL2), IL2 (gene 3558); assay: BSK_BT_xIL2: BioMAP Diversity Plus: BT Assay for Interleukin 2 (IL2) Biomarker Activity (AID 2284245); conditions: primary human B cells with PBMC
# How it was run: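 Co-cultures of primary human B cells and PBMC are treated with chemical and sampled at 24 h. IL-2 secretion is quantified by Luminex xMAP, with DMSO-treated wells as baseline.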
# [4] = read-out: Basic fibroblast growth factor (bFGF), FGF2 (gene 2247); assay: BSK_MyoF_bFGF: BioMAP Diversity Plus: MyoF Assay for Basic fibroblast growth factor (bFGF) Biomarker Activity (AID 2284246); conditions: primary human lung fibroblasts
# How it was run: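 Fibroblasts from human lung, 24 h dosing. bFGF by ELISA; gain of signal over DMSO.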
# [5] = read-out: Collagen IV, COL4A1 (gene 1282); assay: BSK_MyoF_CollagenIV: BioMAP Diversity Plus: MyoF Assay for Collagen IV Biomarker Activity (AID 2284247); conditions: primary human lung fibroblasts
# How it was run: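 Lung fibroblasts (human primary) treated with chemicals were assayed after 24 h for Collagen IV using an ELISA, with DMSO serving as negative control and baseline for a positive-direction fit.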
# [6] = CCTE_Mundy_HCI_hNP1_Casp3_7: CCTE's Caspase-Glo 3/7 Assay in human neuroprogenitor cells for Apoptosis, Mundy Lab (AID 2284240)
# How it was run: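 Neuroepithelial-lineage stem cells from WA09 embryonic cells were treated with chemicals after 40–44 h of culture. Twenty-four hours later, caspase-3/7 activation was detected luminescently after a 30 min room-temperature reagent step, with DMSO as baseline.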
# [7] = CCTE_Mundy_HCI_hNP1_CellTiter: CCTE's Cell Titer-Glo 2 Assay in human neuroprogenitor cells for Viability, Mundy Lab (AID 2284241; active means hit-call score of the fitted dose curve at least 0.9, where 1 is the maximum)
# How it was run: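 Measures ATP content in human neural progenitors derived from WA09 embryonic cells. Read-out at 26.5 hours after dosing, with DMSO serving as the negative control and baseline.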
# [8] = read-out: Monokine induced gamma interferon (MIG), CXCL9 (gene 4283); assay: BSK_KF3CT_MIG: BioMAP Diversity Plus: KF3CT Assay for Monokine induced gamma interferon (MIG) Biomarker Activity (AID 2284248); conditions: primary human keratinocytes with fibroblasts
# How it was run: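 Human keratinocyte plus foreskin fibroblast primary co-culture dosed with test chemical for 24 h; MIG level measured by ELISA and fitted in the positive direction against DMSO as baseline.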
# [9] = read-out: Vascular cell adhesion molecule 1 (VCAM1), VCAM1 (gene 7412); assay: BSK_BF4T_VCAM1: BioMAP Diversity Plus: BF4T Assay for Vascular cell adhesion molecule 1 (VCAM1) Biomarker Activity (AID 2284249); conditions: primary human bronchial epithelial cells with fibroblasts
# How it was run: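 Cell-surface VCAM-1 quantified by ELISA after 24 h chemical exposure of human bronchial epithelial/dermal fibroblast co-cultures, with SRB staining in parallel wells for cytotoxicity; DMSO baseline, positive-direction fitting.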
# [10] = CCTE_Mundy_HCI_Cortical_Synap_Neur_Matur_NeuronCount: CCTE's Synaptogenesis and Neurite Maturation Assay in rat cortical cells for Neuron Count, Mundy Lab (AID 2284242; active means hit-call score of the fitted dose curve at least 0.9, where 1 is the maximum)
# How it was run: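 Measured at DIV 12: fluorescently labelled neurons (Hoechst nuclei, MAP2) in rat primary cortical cultures, counted by high-content imaging. AraC suppressed glia from DIV 5; DMSO served as negative control.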
compound,measurement,setting,value
C#C[C@]1(O)CC[C@H]2[C@@H]3CCc4cc(OC)ccc4[C@H]3CC[C@@]21C,AC50,[1],20 µM (active)
same,outcome,[2],inactive
same,outcome,[3],inactive
same,outcome,[4],inactive
same,outcome,[5],inactive
C=CC(=O)OCC(F)(F)C(F)(F)C(F)(F)C(F)(F)COC(=O)C=C,outcome,[6],inactive
same,outcome,[7],inactive
same,AC50,[1],4.17 µM (active) and 2.81 µM (active)
same,AC50,[2],8.86 µM (active) and 9.38 µM (active)
same,AC50,[3],11.2 µM (active) and 9.62 µM (active)
same,AC50,[4],18.2 µM (active) and 14.5 µM (active)
same,AC50,[5],12.4 µM (active) and 14.3 µM (active)
same,AC50,[8],21.5 µM (active) and 29.6 µM (active)
same,AC50,[9],7.96 µM (active) and 10.9 µM (active)
CCCCCCCCCCCCCCCC[N+](C)(C)Cc1ccccc1,AC50,[1],2.96 µM (active)
same,AC50,[2],1.36 µM (active)
same,AC50,[3],2.01 µM (active)
same,AC50,[4],2.02 µM (active)
same,AC50,[5],3.21 µM (active)
OCC(F)(F)C(F)(F)C(F)(F)C(F)F,outcome,[6],inactive
same,outcome,[7],inactive
same,outcome,[1],inactive
same,outcome,[2],inactive
same,outcome,[3],inactive
same,outcome,[4],inactive
same,outcome,[5],inactive
same,outcome,[8],inactive
same,outcome,[9],inactive
FC(F)(F)C(F)(F)C(F)(F)C(F)(F)C(F)(F)C(F)(F)CC1CO1 (configuration not stated),outcome,[6],inactive
same,outcome,[7],inactive
same,outcome,[1],inactive
same,outcome,[2],inactive
same,outcome,[3],inactive
same,outcome,[4],inactive
same,outcome,[5],inactive
same,outcome,[8],inactive
same,outcome,[9],inactive
CCCCCCC(C)OC(=O)CCCCC(=O)OC(C)CCCCCC (configuration not stated),outcome,[1],inactive
same,outcome,[2],inactive
same,outcome,[3],inactive
same,outcome,[4],inactive
same,outcome,[5],inactive
CO[Si](OC)(c1ccccc1)c1ccccc1,outcome,[1],inactive
same,AC50,[2],30.8 µM (active)
same,outcome,[3],inactive
same,outcome,[4],inactive
same,outcome,[5],inactive
CCN(CC)c1ccc2c(C)cc(=O)oc2c1,outcome,[1],inactive
same,outcome,[2],inactive
same,outcome,[3],inactive
same,outcome,[4],inactive
same,outcome,[5],inactive
CCCCOCCOCCOC(=O)CCCCC(=O)OCCOCCOCCCC,outcome,[1],inactive
same,outcome,[2],inactive
same,outcome,[3],inactive
same,outcome,[4],inactive
same,outcome,[5],inactive
Oc1ccc(Nc2ccccc2)cc1,AC50,[1],27.7 µM (active)
same,outcome,[2],inactive
same,AC50,[3],37.2 µM (active)
same,outcome,[4],inactive
same,outcome,[5],inactive
FC(F)(F)C(F)(F)C(F)(F)C(F)(F)C(F)(F)C(F)(F)C(F)(F)C(F)(F)F,outcome,[6],inactive
same,outcome,[7],inactive
same,outcome,[1],inactive
same,outcome,[2],inactive
same,outcome,[3],inactive
same,outcome,[4],inactive
same,outcome,[5],inactive
same,outcome,[8],inactive
same,outcome,[9],inactive
CCc1ccc(C(c2ccc(CC)cc2)C(Cl)Cl)cc1,AC50,[1],29.7 µM (active)
same,AC50,[2],7.07 µM (active)
same,AC50,[3],30.3 µM (active)
same,AC50,[4],28.9 µM (active)
same,outcome,[5],inactive
CCc1c(Br)c(Br)c(Br)c(Br)c1Br,outcome,[1],inactive
same,outcome,[2],inactive
same,outcome,[3],inactive
same,outcome,[4],inactive
same,outcome,[5],inactive
CC(CCl)OP(=O)(OC(C)CCl)OC(C)CCl (configuration not stated),outcome,[6],inactive
same,outcome,[7],inactive
same,outcome,[10],inactive
same,outcome,[1],inactive
same,outcome,[2],inactive
same,outcome,[3],inactive
same,outcome,[4],inactive
same,outcome,[5],inactive
OCCCC(F)(F)C(F)(F)C(F)(F)C(F)(F)C(F)(F)C(F)(F)C(F)(F)F,outcome,[6],inactive
same,outcome,[7],inactive
same,AC50,[1],17.8 µM (active) and 18.5 µM (active)
same,AC50,[2],37.7 µM (active) and 44.6 µM (active)
same,AC50,[3],20.5 µM (active) and 33.2 µM (active)
same,AC50,[4],50.9 µM (active) and 57.8 µM (active)
same,AC50,[5],49.5 µM (active) and 48.3 µM (active)
same,AC50,[8],25.7 µM (active) and 54.8 µM (active)
same,AC50,[9],38.1 µM (active) and 42.2 µM (active)
CC(=O)Nc1ccc(N=Nc2cc(C)ccc2O)cc1,outcome,[1],inactive
same,outcome,[2],inactive
same,outcome,[3],inactive
same,outcome,[4],inactive
same,AC50,[5],10.6 µM (active)
FC(F)(F)C(F)(F)C(F)(F)C(F)(F)CCI,outcome,[6],inactive
same,outcome,[7],inactive
same,outcome,[1],inactive
same,outcome,[2],inactive
same,outcome,[3],inactive
same,outcome,[4],inactive
same,outcome,[5],inactive
same,outcome,[8],inactive
same,outcome,[9],inactive
Nc1ccc([N+](=O)[O-])cc1O,outcome,[1],inactive
same,outcome,[2],inactive
same,outcome,[3],inactive
same,outcome,[4],inactive
same,outcome,[5],inactive
FC(F)(F)C(F)(F)C(F)(F)C(F)(F)C(F)(F)C(F)(F)C(F)(F)C(F)(F)CCS,outcome,[6],inactive
same,outcome,[7],inactive
same,outcome,[1],inactive
same,outcome,[2],inactive
same,outcome,[3],inactive
same,outcome,[4],inactive
same,outcome,[5],inactive
same,outcome,[8],inactive
same,outcome,[9],inactive
O=C(CC(=O)C(F)(F)C(F)(F)F)C(F)(F)F,outcome,[6],inactive
same,outcome,[7],inactive
same,AC50,[1],20.8 µM (active)
same,outcome,[1],inactive
same,outcome,[2],inactive
same,outcome,[3],inactive
same,outcome,[4],inactive
same,outcome,[5],inactive
same,outcome,[8],inactive
same,outcome,[9],inactive
O=C(O)C(F)(F)C(F)(F)OC(F)(F)F,outcome,[6],inactive
same,outcome,[7],inactive
same,outcome,[1],inactive
same,outcome,[2],inactive
same,outcome,[3],inactive
same,outcome,[4],inactive
same,outcome,[5],inactive
same,outcome,[8],inactive
same,outcome,[9],inactive
CCCCNc1ccccc1,outcome,[1],inactive
same,outcome,[2],inactive
same,outcome,[3],inactive
same,outcome,[4],inactive
same,outcome,[5],inactive
N=C(N)C(F)(F)C(F)(F)C(F)(F)C(F)(F)C(F)(F)C(F)(F)C(F)(F)F,outcome,[6],inactive
same,outcome,[7],inactive
same,AC50,[1],31.7 µM (active)
same,outcome,[1],inactive
same,outcome,[2],inactive
same,AC50,[3],45.7 µM (active)
same,outcome,[3],inactive
same,outcome,[4],inactive
same,outcome,[5],inactive
same,outcome,[8],inactive
same,outcome,[9],inactive
C=C(C)C(=O)OCC(F)(F)C(F)(F)C(F)(F)F,outcome,[6],inactive
same,outcome,[7],inactive
same,outcome,[1],inactive
same,outcome,[2],inactive
same,outcome,[3],inactive
same,outcome,[4],inactive
same,outcome,[5],inactive
same,outcome,[8],inactive
same,outcome,[9],inactive
CC(C)(C)C(=O)CC(=O)C(F)(F)C(F)(F)C(F)(F)F,outcome,[6],inactive
same,outcome,[7],inactive
same,outcome,[1],inactive
same,outcome,[2],inactive
same,outcome,[3],inactive
same,outcome,[4],inactive
same,outcome,[5],inactive
same,outcome,[8],inactive
same,outcome,[9],inactive
O=C(O)C(F)(F)C(F)(F)C(F)(F)C(F)(F)C(F)(F)C(F)(F)C(F)(F)C(F)(F)C(F)(F)C(F)(F)C(F)(F)C(F)(F)F,outcome,[1],inactive
same,AC50,[2],0.786 µM (active)
same,outcome,[2],inactive
same,outcome,[3],inactive
same,outcome,[4],inactive
same,outcome,[5],inactive
same,AC50,[8],20.5 µM (active)
same,outcome,[8],inactive
same,outcome,[9],inactive
O=P(O)(O)OCCC(F)(F)C(F)(F)C(F)(F)C(F)(F)C(F)(F)C(F)(F)F,outcome,[6],inactive
same,outcome,[7],inactive
same,outcome,[1],inactive
same,outcome,[2],inactive
same,outcome,[3],inactive
same,outcome,[4],inactive
same,outcome,[5],inactive
same,outcome,[8],inactive
same,outcome,[9],inactive
FC(F)(F)C(F)(F)C(F)(F)CI,outcome,[6],inactive
same,outcome,[7],inactive
same,outcome,[1],inactive
same,outcome,[2],inactive
same,outcome,[3],inactive
same,outcome,[4],inactive
same,outcome,[5],inactive
same,outcome,[8],inactive
same,outcome,[9],inactive
CS(C)(=O)=O,outcome,[1],inactive
same,outcome,[2],inactive
same,outcome,[3],inactive
same,outcome,[4],inactive
same,outcome,[5],inactive
O=C(O)C(F)(F)C(F)(F)C(F)(F)F,outcome,[6],inactive
same,outcome,[7],inactive
same,outcome,[1],inactive
same,outcome,[2],inactive
same,outcome,[3],inactive
same,outcome,[4],inactive
same,outcome,[5],inactive
same,outcome,[8],inactive
same,outcome,[9],inactive
OCC(F)(F)C(F)(F)C(F)(F)F,outcome,[6],inactive
same,outcome,[7],inactive
same,outcome,[1],inactive
same,outcome,[2],inactive
same,outcome,[3],inactive
same,outcome,[4],inactive
same,outcome,[5],inactive
same,outcome,[8],inactive
same,outcome,[9],inactive
C=CC/C=C/C/C=C/C/C=C/C,outcome,[1],inactive
same,outcome,[2],inactive
same,outcome,[3],inactive
same,outcome,[4],inactive
same,outcome,[5],inactive
OC[C@@H](O)[C@@H](O)[C@H](O)[C@@H](O)CO,outcome,[6],inactive
same,outcome,[10],inactive
O[Si](c1ccccc1)(c1ccccc1)c1ccccc1,AC50,[1],32.6 µM (active)
same,AC50,[2],20 µM (active)
same,AC50,[3],31.3 µM (active)
same,outcome,[4],inactive
same,outcome,[5],inactive
O=C(O)C(F)(F)C(F)(F)C(F)(F)C(F)(F)C(F)(F)C(F)(F)C(F)(F)C(F)(F)Cl,outcome,[6],inactive
same,outcome,[7],inactive
same,outcome,[1],inactive
same,AC50,[2],50.7 µM (active) and 43.8 µM (active)
same,outcome,[3],inactive
same,outcome,[4],inactive
same,AC50,[5],7.89 µM (active)
same,outcome,[5],inactive
same,AC50,[8],45.7 µM (active) and 54.2 µM (active)
same,AC50,[9],7.26 µM (active)
same,outcome,[9],inactive
